This is an account of results in PubChem BioAssay AID1851 (National Center for Advancing Translational Sciences (NCATS), 2009).

Where “and” joins values, the source holds several entries; their conditions need not be identical. Equal values may be shown once. The campaign covered roughly 16,000 compounds. About 2,600 (16%) were called active. Inconclusive results (about 20%) are left out. Calls follow the shape of the dose curve; as a rule, active = well fitted curve in the direction sought with a large enough effect; inconclusive = small, poorly fitted or top-dose-only effect, or effect the other way; inactive = no such curve, though single readings can be large or run the other way. Not all results are given here.
% is scaled to controls: 0 for no effect and ±100 for the full control effect.

Cytochrome P450 2D6 (Homo sapiens), sequence (P10635 whole entry, looked up): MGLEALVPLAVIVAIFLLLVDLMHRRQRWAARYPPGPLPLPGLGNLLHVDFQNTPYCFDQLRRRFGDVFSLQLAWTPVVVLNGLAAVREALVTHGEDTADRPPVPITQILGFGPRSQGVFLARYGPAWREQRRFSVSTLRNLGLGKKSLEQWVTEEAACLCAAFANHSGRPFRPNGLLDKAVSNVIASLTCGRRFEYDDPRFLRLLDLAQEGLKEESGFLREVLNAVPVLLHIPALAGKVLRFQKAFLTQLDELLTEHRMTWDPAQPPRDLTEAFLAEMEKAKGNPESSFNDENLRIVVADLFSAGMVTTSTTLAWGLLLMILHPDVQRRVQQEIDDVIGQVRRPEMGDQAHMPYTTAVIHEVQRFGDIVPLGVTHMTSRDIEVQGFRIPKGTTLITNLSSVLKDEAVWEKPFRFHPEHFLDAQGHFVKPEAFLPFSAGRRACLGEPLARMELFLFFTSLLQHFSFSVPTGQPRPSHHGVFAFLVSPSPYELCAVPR

The test addresses Cytochrome P450 2D6 (Homo sapiens) (UniProt P10635). Put plainly: Cytochrome panel assay with activity outcomes. To be noted: recombinant CYP, pro-luciferin dealkylation, luminescence, p450-cyp2d6; series mostly up to 57.1 µM; activity, negative = inhibition: at the top concentration.
For the compound `CS(=O)(=O)N1CCC2(CCCN(C(=O)Nc3cccc(F)c3)C2)CC1`, the “activity, negative = inhibition” value is -4.34% (inactive).
On the same count and under the same terms, the same measure for `CCOC(=O)C1(N(CC)CC)Sc2cc(C)ccc2NC1=O` (centres undefined): -10.6% (inactive).
In the case of `CC(=O)NC(NC(C)=O)c1ccc(Br)cc1`, the “activity, negative = inhibition” value is 1.99% (inactive). For `CNCCCCCCCCSc1nc(C(C)C)ccc1C(=O)c1cccs1`, the AC50 is 0.00631 µM (active).
The same measure, in the same setting: the same measure for `O=C(NC1CCCCC1)C(c1cccs1)N(Cc1cccs1)C(=O)c1ccco1` (centres undefined): 17.8 µM (active).
`CCOc1ccccc1NC(=O)CSc1nnc(-c2cnccn2)n1C`: the AC50 is 12.6 µM (active).
In the case of `O=C(c1cnccn1)N1CCC2(CC1)CN(Cc1nccs1)C2`, the “activity, negative = inhibition” value is 8.12% (inactive).
On to `CCOC(=O)CSc1nc2ccccc2c(=O)n1CC1CCC(C(=O)NCc2ccco2)CC1` (centres undefined), for which the “activity, negative = inhibition” value was -10.7% (inactive).
On the same count and under the same terms, the same measure for `CCN1C(=O)[C@H]2[C@H]3[C@H](O)[C@H](O)C/C(=N/OCC(C)C)[C@H]3CC[C@@H]2C1=O`: -6.52% [at 11.4 µM] (inactive).
Consider `CC(C)(C)[C@@]1(O)CCN2C[C@@H]3c4ccccc4CCc4cccc(c43)[C@@H]2C1`, for which the AC50 was 79.4 nM (active) and 501 nM (active).
`O=C(Nc1cccc2ncccc12)c1cccc(F)c1`: the “activity, negative = inhibition” value was -5.82% (inactive).
For the compound `COC(=O)[C@@H]1C[C@H]1[C@@H](NC(=O)c1cnccn1)c1ccccc1`, the “activity, negative = inhibition” value was -19.4% (inactive).
With `CN(C)S(=O)(=O)Oc1ccc(Cl)cc1C(=O)Nc1cccc(C(F)(F)F)c1`, the “activity, negative = inhibition” value was 16.8% (inactive).
Still for that read-out and setting: the value for `CC(=O)N[C@H](Cc1ccc(O)cc1)C(=O)O` was -3.43% [at 11.4 µM] (inactive).
Regarding `Cc1ccc(NC(=O)/C(=C\c2cccc([N+](=O)[O-])c2)NC(=O)c2cccs2)cc1`, the “activity, negative = inhibition” value was -1.88% (inactive).
On to `CCOc1ccccc1C1C(C#N)=C(N)Oc2n[nH]c(CC)c21` (centres undefined), for which the “activity, negative = inhibition” value is -15.4% (inactive).
For `O=C(Nc1cccc(OC(=O)c2cccnc2)c1)c1cccnc1`, the “activity, negative = inhibition” value was -10.6% (inactive).
As for `CCC1(C)Cc2c(sc3nnn(CC(=O)Nc4cccc5ccccc45)c(=O)c23)CO1` (centres undefined), the AC50 was 15.8 µM (active).
In the case of `O=C(Nc1ccc(S(=O)(=O)N2CCCC2)cc1)c1ccc(CN2CCOCC2)cc1`, the AC50 is 5.01 µM (active).
With `O=C(NCCc1c[nH]c2ccccc12)[C@@H]1C[C@H]1[C@@H](NP(=O)(c1ccccc1)c1ccccc1)c1ccccc1`, the “activity, negative = inhibition” value was -5.26% (inactive).
With `CC(C)NC(=O)N1CCC2(CC1)CCN(C(=O)c1cccc(F)c1)CC2`, the “activity, negative = inhibition” value was 4.28% (inactive).
Regarding `O=S1(=O)[C@H]([C@H]2CC3c4ccccc4C2c2ccccc23)[C@@H](N2CCCCC2)[C@@H]1c1ccccc1`, the concentration at half-maximal activity (AC50) is 3.16 µM (active).
`O=C(O)c1cc(-c2ccc(-c3ccccc3)cc2)nc2cc3ccccc3cc12`: the “activity, negative = inhibition” value was -10.7% [at 11.4 µM] (inactive).
On to `Cn1c(=O)c2[nH]c(CCS)nc2n(C)c1=O`, for which the activity, negative = inhibition was 4.9% [at 11.4 µM] (inactive).
As to `C[C@@H](c1ccccc1)N1C(=O)[C@H]2[C@H]3[C@H](O)[C@H](O)C/C(=N/OC[C@@H](O)COCc4ccco4)[C@@H]3CC[C@@H]2C1=O`, the activity, negative = inhibition is 3.23% [at 11.4 µM] (inactive).
On to `C=CC[C@@H]1C=C[C@H](O/N=C\[C@@H](C)[C@H](OCc2ccccc2)C(C)C)[C@H](CO)O1`, for which the activity, negative = inhibition was -3.33% [at 11.4 µM] (inactive).
On the same count and under the same terms, the value for `Cc1ccc(C(=O)Cn2nnc3c(sc4nc5c(c(-c6ccccc6)c43)CCC5)c2=O)cc1` was -1.52% (inactive); that for `Cn1c(=O)c2c(nc(C(=N)SCC(=O)O)n2C)n(C)c1=O` was 1.35% [at 11.4 µM] (inactive); that for `COc1ccc(NC(=O)N2CC[C@@]3(CCCN(C(=O)c4cccn4C)C3)C2)cc1` was 13.3% (inactive).
`COc1ccc(NC(=O)N2CC3(CCN(C(=O)c4csnn4)CC3)C2)cc1`: the “activity, negative = inhibition” value is 2.53% (inactive).
Regarding `Cc1nonc1NC(=O)N1CCCC1`, the “activity, negative = inhibition” value is 6.35% (inactive).
For `S[C@@H]1CCCN(Cc2ccccc2)C1`, the AC50 was 0.794 µM (active).
Turning to `NC(=O)Cn1c(=O)n(Cc2ccco2)c(=O)c2c3c(sc21)CCCCC3`, the “activity, negative = inhibition” value was -14.5% (inactive).
For `C[C@H]1COC(=O)[C@H](Cc2ccccc2)NC(=O)[C@@H](C)COC(=O)[C@H](Cc2ccccc2)NC1=O`, the activity, negative = inhibition is 13.8% [at 11.4 µM] (inactive).
Take `CCC/C=C(\CCC)C(NC(=O)c1cccs1)c1ccc(C(F)(F)F)cc1` (centres undefined): the “activity, negative = inhibition” value is 4.02% (inactive).
On to `COc1cc2c(cc1OC)C(c1ccc(N)cc1)=NNC(=O)C2`, for which the “activity, negative = inhibition” value was -7.94% (inactive).
On the same count and under the same terms, the same measure for `COc1c(NC(C)=O)c2ccccc2c2ccccc12`: -0.0075% [at 11.4 µM] (inactive).
`CCCN[C@@H](C)C(=O)Nc1c(C)csc1C(=O)OC`: the activity, negative = inhibition is -8.72% [at 25.6 µM] (inactive).
As to `C=CC(=O)NC(NC(=O)C=C)c1ccc(Br)cc1`, the “activity, negative = inhibition” value is 11% (inactive).
What is called AC50 is the concentration giving half of the maximal activity seen.
Turning to `CC(C)[C@@H]1O[C@H](/C=C\c2ccccc2)OCC1(C)C`, the activity, negative = inhibition was -1.61% [at 11.4 µM] (inactive).
The same measure, in the same setting: the same measure for `O=C(O)[C@@H]1[C@@H](C(=O)NCc2ccncc2)[C@@H]2C=C[C@@H]1O2`: -9.91% [at 11.4 µM] (inactive); for `CCOc1ccc(N(CCC#N)S(=O)(=O)c2ccc(OC)cc2)cc1`: -14.3% (inactive); for `Cc1noc(C)c1-c1cc(NC2CCNCC2)ncn1`: 7.12% (inactive).
Still for that read-out and setting: the same measure for `CCOC(=O)C(NC(C)=O)C(=O)O` (centres undefined): 24.2% (inactive).
For the compound `Cc1ccc(S(N)(=O)=O)cc1NC(=O)/C=C/c1cccs1`, the AC50 was 14.1 µM (active).
`COc1ccc2c(c1)N(CC[C@H]1CCCCN1C)c1ccccc1S2`: the AC50 was 0.0501 µM (active).
Regarding `O=C1c2ccccc2C(Cc2ccncc2)(Cc2ccncc2)c2ccccc21`, the “activity, negative = inhibition” value was 0.345% (inactive).
On the same count and under the same terms, the value for `COC(=O)[C@@H]1CC[C@H](C)[C@@H](c2ccc(C)cc2)N1C(=O)c1ccc(/C=N\OC[C@@H]2O[C@H](c3ccccc3)C=C[C@@H]2Oc2ccc(OC)cc2)cc1` was 3.42% [at 11.4 µM] (inactive).
With `Cc1nc2cnc(N(C)C)nc2n(-c2ccccc2)c1=O`, the “activity, negative = inhibition” value is 0.658% (inactive).
